# Test results reported in PubChem BioAssay (NCI).
# Values joined by “and” are separate entries in the source; they are usually repeats but may differ in a detail not shown here. Equal entries are not always repeated. This is part of a sample that, as a whole, favours compounds with a hit. Of some 83,000 tested, about 20% had one in any assay.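 A percent growth of 40 corresponds to 60% growth inhibition; 0 means no net growth; -100 means all cells died. Active threshold: below 10.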 Active and inactive are the calls of the source.
# Assays:
# Experiment in all cases: NCI-60 one-dose screen, 48 h (100 = growth as untreated, 0 = no growth, -100 = all killed)
# Details in all cases: 10 µM unless noted
# [1] = tested on: HCT-15 colon
# [2] = tested on: HT29 colon
# [3] = tested on: SNB-75 CNS
# [4] = tested on: SNB-19 CNS
# [5] = tested on: U251 CNS
# [6] = tested on: PC-3 prostate
# [7] = tested on: SK-MEL-5 melanoma
# [8] = tested on: UACC-62 melanoma
# [9] = tested on: LOX IMVI melanoma
# [10] = tested on: SK-MEL-2 melanoma
# [11] = tested on: EKVX NSCLC
# [12] = tested on: SN12C renal
# [13] = tested on: UO-31 renal
# [14] = tested on: TK-10 renal
# [15] = tested on: ACHN renal
# [16] = tested on: CAKI-1 renal
# [17] = tested on: A498 renal
# [18] = tested on: CCRF-CEM leukemia
# [19] = tested on: MOLT-4 leukemia
# [20] = tested on: SK-MEL-28 melanoma
Compound,growth [1],growth [2],growth [3],growth [4],growth [5],growth [6],growth [7],growth [8],growth [9],growth [10],growth [11],growth [12],growth [13],growth [14],growth [15],growth [16],growth [17],growth [18],growth [19],growth [20]
CC/C(=C(/c1ccc(O)cc1)c1ccc(OCCN2CCCCCC2)cc1)c1ccc(Cl)cc1,31.5% (inactive),14.2% (inactive),88.7% (inactive),80.2% (inactive),50.7% (inactive),27.8% (inactive),67% (inactive),83.2% (inactive),67.7% (inactive),96.5% (inactive),91.9% (inactive),74.5% (inactive),65.7% (inactive),91.6% (inactive),99.9% (inactive),95.8% (inactive),97.7% (inactive),20.7% (inactive),17% (inactive),–
COc1ccc(C/C(C)=C(/c2ccc(OCCN3CCCCCC3)cc2)c2ccc(OC(=O)c3ccccc3)cc2)cc1,100% (inactive),89.9% (inactive),110% (inactive),102% (inactive),107% (inactive),101% (inactive),109% (inactive),–,90.7% (inactive),97.4% (inactive),93% (inactive),97.4% (inactive),88.4% (inactive),97.2% (inactive),99.6% (inactive),104% (inactive),120% (inactive),93% (inactive),77% (inactive),106% (inactive)
COc1ccc(Nc2nn3c(SCC(=O)c4ccc(C)cc4)nnc3s2)cc1,105% (inactive),105% (inactive),95.7% (inactive),98.8% (inactive),106% (inactive),85.5% (inactive),95.4% (inactive),–,95.9% (inactive),98.2% (inactive),99.9% (inactive),101% (inactive),58.7% (inactive),107% (inactive),86.5% (inactive),75.2% (inactive),93.7% (inactive),98.1% (inactive),85.4% (inactive),109% (inactive)
C=C(CN1CC=CCC1)[C@@H]1CC[C@]2(COC(C)=O)CC[C@]3(C)[C@H](CC[C@@H]4[C@@]5(C)CC[C@H](O)C(C)(C)[C@@H]5CC[C@]43C)[C@@H]12,101% (inactive),79.7% (inactive),98.9% (inactive),97.1% (inactive),92.8% (inactive),79.6% (inactive),99.3% (inactive),–,100% (inactive),104% (inactive),109% (inactive),97.8% (inactive),89.4% (inactive),113% (inactive),99.8% (inactive),107% (inactive),116% (inactive),85.4% (inactive),92.4% (inactive),105% (inactive)
COc1cc(N=Nc2ccc(O)c3ncccc23)c2ncccc2c1,27.5% (inactive),44.5% (inactive),41.9% (inactive),47.6% (inactive),16.5% (inactive),32.4% (inactive),43.1% (inactive),–,4.79% (active),61.3% (inactive),65.8% (inactive),68.6% (inactive),16.6% (inactive),69.2% (inactive),4.47% (active),17.3% (inactive),74.9% (inactive),5% (active),6.75% (active),42% (inactive)
CCOC(=O)n1cc(-c2nonc2-c2cn(C)c3ccc(OC)cc23)c2cc(F)ccc21,69.2% (inactive),71.1% (inactive),70.2% (inactive),76.1% (inactive),83.1% (inactive),65% (inactive),92% (inactive),–,72.2% (inactive),99.8% (inactive),73.3% (inactive),77.5% (inactive),52.1% (inactive),94.2% (inactive),60.2% (inactive),52.2% (inactive),67.5% (inactive),80.9% (inactive),80.3% (inactive),99.6% (inactive)
O=C(CCl)N(O)c1ccc(/C=C/c2ccccc2)cc1,78.3% (inactive) and 66.3% (inactive),73.1% (inactive) and 38.7% (inactive),95.9% (inactive) and 96.3% (inactive),90.1% (inactive) and 86.7% (inactive),81.5% (inactive) and 73.5% (inactive),85.7% (inactive) and 86.6% (inactive),68.6% (inactive) and 65.3% (inactive),–,46.8% (inactive) and 36.1% (inactive),88.1% (inactive) and 77.7% (inactive),81.7% (inactive),63.3% (inactive) and 48.8% (inactive),66.4% (inactive) and 65.2% (inactive),89.7% (inactive) and 81.1% (inactive),97.8% (inactive) and 87.6% (inactive),95.3% (inactive) and 91.1% (inactive),69.2% (inactive) and 87.1% (inactive),-4.68% (active) and 10.3% (inactive),7.08% (active) and 12.4% (inactive),107% (inactive) and 112% (inactive)
Cc1ccc(-c2nc(C#N)c(S(=O)(=O)N(C)C)o2)cc1,19.7% (inactive),97.7% (inactive),83.7% (inactive),98.2% (inactive),93.3% (inactive),103% (inactive),92.5% (inactive),–,49.8% (inactive),91.1% (inactive),106% (inactive),75.2% (inactive),91.7% (inactive),103% (inactive),-59.4% (active),90% (inactive),77% (inactive),-10.9% (active),-22.8% (active),102% (inactive)
O=c1ccc2nc(-c3ccccn3)nn(-c3ccccc3)c-2c1,-48% (active),-44.2% (active),98.4% (inactive),98.9% (inactive),98.3% (inactive),89% (inactive),36% (inactive),–,11.7% (inactive),106% (inactive),115% (inactive),84.6% (inactive),40.1% (inactive),-70.9% (active),-84.7% (active),72.5% (inactive),91.9% (inactive),8.49% (active),5.56% (active),70.7% (inactive)
COC(=O)[C@H]1Cc2c([nH]c3ccccc23)[C@@H](c2cccs2)N1,102% (inactive),97.1% (inactive),83.8% (inactive),98.2% (inactive),97.7% (inactive),100% (inactive),100% (inactive),89.5% (inactive),104% (inactive),97.2% (inactive),96.3% (inactive),102% (inactive),93% (inactive),86.7% (inactive),111% (inactive),89.8% (inactive),93.2% (inactive),101% (inactive),103% (inactive),–
COC(=O)c1nc(-c2ccc(C)cc2)oc1Sc1ccc(C)cc1,86.8% (inactive),102% (inactive),79.3% (inactive),101% (inactive),94.3% (inactive),–,105% (inactive),76.9% (inactive),93.5% (inactive),104% (inactive),105% (inactive),96% (inactive),82.6% (inactive),106% (inactive),96.1% (inactive),95% (inactive),130% (inactive),86.9% (inactive),71.7% (inactive),106% (inactive)
COC(=O)/C=C1/SC(N2N=C(c3cccs3)CC2c2ccc(F)cc2)=NC1=O (stereo unspecified),-9.66% (active),13.3% (inactive),48% (inactive),76.4% (inactive),22.1% (inactive),–,54.1% (inactive),56.8% (inactive),-46.5% (active),80.9% (inactive),94% (inactive),56% (inactive),52.6% (inactive),78.5% (inactive),74.4% (inactive),77% (inactive),80.5% (inactive),8.74% (active),-3.67% (active),43.8% (inactive)
CN1C(=O)N(C)C2(c3ccccc3)N(CC(=O)Nc3ccccc3O)C(=O)NC12c1ccccc1 (stereo unspecified),103% (inactive),111% (inactive),74.3% (inactive),100% (inactive),105% (inactive),–,101% (inactive),91% (inactive),96.8% (inactive),111% (inactive),102% (inactive),103% (inactive),74.6% (inactive),93.9% (inactive),102% (inactive),74.1% (inactive),121% (inactive),111% (inactive),102% (inactive),123% (inactive)
O=C(c1ccc(Nc2nccc(NCCCNc3ccnc4cc(Cl)ccc34)n2)cc1)N1CCCCC1,92.2% (inactive),19.7% (inactive),90.5% (inactive),35% (inactive),23% (inactive),–,43.7% (inactive),21.4% (inactive),-14.3% (active),64.5% (inactive),57% (inactive),34.3% (inactive),82.3% (inactive),73.2% (inactive),79.9% (inactive),89.9% (inactive),69.1% (inactive),37.1% (inactive),25.3% (inactive),71.8% (inactive)
